About 3,700 (7%) of roughly 53,000 sequences were called active. This is one part of a sample in which actives are shown more often than they occur.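 How the source made its calls: active means gene knockdowns whose robust z-score for IL-1 alpha signal is at least 2 or at most -2, so actives lie on both sides; inactive means the rest.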
Assay: Components of the Cytosolic LPS Sensing Pathway: Gene Identification via Genome-wide siRNA Screen;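 further: robust z of the log signal after scaling to non-targeting control siRNA wells of the plate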
Conditions: RAW264.7 macrophages, IL-1a HTRF, actives lie on both sides, screened at 100 nM (by protocol), cells primed 5 h with Pam3CSK4 first
Method in brief: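 RAW264.7 mouse macrophages reverse-transfected with single siRNAs (100 nM final) for 48h, primed with Pam3CSK4 for 5 hours, then transfected with LipidA for 24 hour. Supernatant IL-1a read by HTRF; values normalized to negative-control median, log-transformed robust z-scores.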
With GCAGGGAGGCAUCUUCUUUTT against Olfr3 the z-score was -0.22 (inactive).
For GGAAAACACCUACCUGUGGTT against Slc25a3, the z-score was -1.48 (inactive).
For GCAAUUCAGGUUUACUACATT against Fgg, the z-score was 0.00733 (inactive).
For GCAGGCCAGAGUAGUCAUGTT against Them6, the z-score was 0.579 (inactive).
With GGAGUGGCCAUUAAAUUUATT against Slc17a8 the z-score was 2.75 (active).
With GGAAGUCGGGCAAAUACAATT against Tacstd2 the z-score was 5.77 (active).
With CCAUGAGGAUGAUUACCUATT against Cnga2 the z-score was -0.947 (inactive).
In the case of CCUCUGGAUCUACGAGCUGTT against Odf4, the z-score is reported as -0.00669 (inactive).
In the case of GCAUCUACCUUCUAUUACUTT against Gpsm1, the z-score is reported as 0.533 (inactive).
In the case of CCCUUUGUGUGGAUUAUAUTT against Sp9, the z-score is reported as 2.91 (active).
For GGGAGUUUCAGACCAGUGUTT against Atp5g3, the z-score was -0.097 (inactive).
For GCUGGUUAUUCUCUUAUAGTT against Cavin2, the z-score was 1.97 (inactive).
With CGUGCUAAACCAAGACUUATT against Lyplal1 the z-score was 1.25 (inactive).
With GGAUCCUCUUCUAUCUUUATT against Pycr1 the z-score was -1.27 (inactive).
For CCAGUCAUUGUGCUUGUUATT against Sox12, the z-score was 0.929 (inactive).
For GGCACUGUGGUGUAAAUCCTT against Nnt, the z-score was -1.53 (inactive).
With GGUCUCCAUAAGUGUCAGCTT against Cntfr the z-score was -0.407 (inactive).
With GGUUAACCUGAGAAAAAUGTT against Mkrn1 the z-score was 0.734 (inactive).
With GCAGGAAUUCUUGAAUUAUTT against Ly75 the z-score was 2.66 (active).
In the case of GGAUGUGCCUCGGUUGGAUTT against Gulo, the z-score is reported as 0.663 (inactive).
In the case of GGAAAUAUUUUCUCAGCAATT against Pcdhga1, the z-score is reported as 1.52 (inactive).
For GGUUUGAACUUCAGCAACUTT against Adam15, the z-score was -2.17 (active).
With GGACGAUCAUGACAAGAUGTT against Psmb2 the z-score was -2.35 (active).
For CCAGGUGAAAACCAGGAUATT against Olfr205, the z-score was 0.925 (inactive).
With GGGAAAGUUAAUAUCAAGATT against Ephb4 the z-score was 0.185 (inactive).
For “GGCGAAUUGAAGGAGACCATT against Tmod3”, the z-score was 2.54 (active).
In the case of GGACUUCAACUUGAUGGAGTT against Add2, the z-score is reported as 2.02 (active).
With GGAGUAAUGAUAAGCCCUCTT against Tex264 the z-score was -0.0637 (inactive).
With CCAUCCUAGCUGUGGUAAGTT against Olfr554 the z-score was 1.32 (inactive).
With CCAAGCCUUAAUAAGUCAATT against Ccp110 the z-score was -2.52 (active).
For GGAGACAUAUGAAGAGAUATT against Lsm3, the z-score was -0.702 (inactive).
For GCAUAAAUUUCAAGAGCGCTT against Gigyf1, the z-score was -0.243 (inactive).
In the case of CCACACUUAGUCAUUUUCUTT against Paral1, the z-score is reported as -2.06 (active).
For GUUUCUUCCAAACUCCAUCTT against Olfr487, the z-score was 0.622 (inactive).
In the case of CCGUAUGUAACCAUCAAAGTT against Ncf1, the z-score is reported as 0.281 (inactive).
For GGUGCUAAGAAAAUCAAAGTT against Ryr2, the z-score was 3.64 (active).
With GGAAAUGAAGACAUACCUGTT against Olfr175 the z-score was 0.741 (inactive).
In the case of GAUCUGGCUGCUUCUUACCTT against Porcn, the z-score is reported as -0.623 (inactive).
In the case of GGACAAUGAACUGAUUACCTT against Ap1s2, the z-score is reported as 0.992 (inactive).
For GCCUGUUGCUAUGAAUGGUTT against Zfp597, the z-score was -0.353 (inactive).
With CCAUUUGACAAGACUGCCATT against Ppp6r1 the z-score was 0.921 (inactive).
With GCAAGACCGAAGUCACGGATT against Krt19 the z-score was 2.87 (active).
For GGACAGCAGUAAAUAUACUTT against Coq3, the z-score was 0.423 (inactive).
For GCUAUCUCGGUGUCAACUUTT against Aqp7, the z-score was -1.26 (inactive).
For GAGUAGGAAUUAGAAUGAUTT against Tmem47, the z-score was -0.00808 (inactive).
With GGAAACCGUUUUUUUUUUCTT against Appbp2 the z-score was 2.16 (active).
For GGACUAUUGUCUCAUUUGATT against Olfr1189, the z-score was 1.04 (inactive).
In the case of GGGUAACAACCAUGUCCGUTT against Pspn, the z-score is reported as 1.26 (inactive).
In the case of GGAUAAUCAUUCUUGUCACTT against Ptgfr, the z-score is reported as -0.736 (inactive).
For GGAUACACUGUUUGAAUGUTT against Cks1b, the z-score was 0.00229 (inactive).
With GGUUGUGACUACACUAUGGTT against Zfp456 the z-score was -1.7 (inactive).
In the case of GGAAUCAACUUGGUGGCUCTT against Rxrg, the z-score is reported as -0.0611 (inactive).
With GCUCGCACAGAAGUUACAATT against Lrrc42 the z-score was -0.486 (inactive).
With GGAAAGACCACAUUAUUAATT against Orc4 the z-score was 0.0347 (inactive).
In the case of CCCUAAUCUGGUGAACGAUTT against Mfap5, the z-score is reported as -1.05 (inactive).
With GGUUGUGAGUGAGAACACUTT against Prss35 the z-score was 0.738 (inactive).
For GGCGAGAGAGAUGAGUAAATT against Smim3, the z-score was -1.63 (inactive).
In the case of GCUAGAGGUGACUGAUGUCTT against Tti1, the z-score is reported as -1.26 (inactive).
With GGAGUUUGUGAAUAAAUGUTT against Map2k2 the z-score was 0.177 (inactive).
In the case of GGCUGCUAUCAUGGAAUUATT against Ppp2cb, the z-score is reported as 0.924 (inactive).
With GGUCUUUGAGUCUACACAGTT against Pde4dip the z-score was -2.52 (active).
In the case of GGGUAUGAGCAUAAAAUAATT against Il16, the z-score is reported as -1.2 (inactive).
For CCACCGGAUCGAAGACAGUTT against Tanc2, the z-score was -1.28 (inactive).
For CCAGUUCCGGUCAGAUUAUTT against Gnal, the z-score was -1.55 (inactive).
In the case of CGGAAGAUGUUAAAACUAUTT against Slc44a3, the z-score is reported as -1.33 (inactive).
With GGACUUGAAAUUAGCAAAATT against Arhgef3 the z-score was -0.0218 (inactive).
In the case of CGAAUACUUGAUGUCCAUGTT against Harbi1, the z-score is reported as -2.16 (active).
With CCAUAGUAGCUACCUUGAUTT against Fam107a the z-score was 0.537 (inactive).
For GGACAUUAAGAGUGGAAAGTT against Nucb1, the z-score was 0.777 (inactive).
